Where “and” joins values, the source holds several entries; their conditions need not be identical. Equal entries are not always repeated. ± gives the standard deviation of the averaged measurements.
Legend:
DLD1 [1] = assay: cell viability (CellTiter-Glo) relative to plate median (fraction of plate median); higher = more viable cells; settings: 5 µM; treatment time 24 h; reporter: 7TFP
In short: (§1)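 Values are well luminescence normalised to the plate median, from either a firefly luciferase or a CellTiterGlo readout on parallel plates. The cells, colorectal cancer lines stably transduced with lentiviral 7TFP or TCF4/Wnt firefly luciferase reporters, were treated with library compounds at a final 5 µM for 24 h. The mean of two independent replicates is listed.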

HCT116 [2] = assay: as above; settings: 5 µM; treatment time 24 h; reporter: TCF4/Wnt
In short: as §1

SW480 [3] = assay: as above; settings: 5 µM; treatment time 24 h; reporter: 7TFP
In short: as §1

DLD1 [4] = assay: TCF/Wnt firefly luciferase reporter signal relative to plate median (fraction of plate median); higher = higher Wnt reporter signal; settings: 5 µM; treatment time 24 h; reporter: 7TFP
In short: as §1

SW480 [5] = assay: as above; settings: 5 µM; treatment time 24 h; reporter: 7TFP
In short: as §1

DLD1 [6] = assay: cell viability (CellTiter-Glo) relative to plate median (fraction of plate median); higher = more viable cells; settings: 10 µM, treatment time 24 h
In short: (§2)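 Colorectal cancer cell lines stably transduced with lentiviral TCF/Wnt firefly luciferase reporters (7TFP or TCF4/Wnt) were seeded in 384-well plates. 24 h later they received kinase inhibitor library compounds at a final 10 µM for 24 h. Parallel plates were read for firefly luciferase or CellTiterGlo luminescence on a Tecan F500 reader. Each well's signal was normalised to the plate median (webcellHTS2, additive, no log transformation), and the mean of two independent replicates is reported.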

HCT116 [7] = assay: as above; settings: 10 µM; treatment time 24 h; reporter: TCF4/Wnt
In short: as §2

SW480 [8] = assay: as above; settings: 10 µM; treatment time 24 h; reporter: 7TFP
In short: as §2

DLD1 [9] = assay: TCF/Wnt firefly luciferase reporter signal relative to plate median (fraction of plate median); higher = higher Wnt reporter signal; settings: 10 µM, treatment time 24 h
In short: as §2

HCT116 [10] = assay: as above; settings: 10 µM; treatment time 24 h; reporter: TCF4/Wnt
In short: as §2

SW480 [11] = assay: as above; settings: 10 µM; treatment time 24 h; reporter: 7TFP
In short: as §2

SMILES: CC(=O)S[C@@H]1CC2=CC(=O)CC[C@]2(C)[C@H]2CC[C@@]3(C)[C@@H](CC[C@@]34CCC(=O)O4)[C@H]12
- cell viability (DLD1 [1]): 1.11 ± 0.014
- cell viability (HCT116 [2]): 0.97 ± 0.04
- cell viability (SW480 [3]): 1.06 ± 0.064
- TCF/Wnt firefly luciferase reporter signal (DLD1 [4]): 0.878 ± 0.15
- TCF/Wnt firefly luciferase reporter signal (SW480 [5]): 0.955 ± 0.016

SMILES: C[C@]12C=CC(=O)C=C1CC[C@@H]1[C@@H]2C(=O)C[C@@]2(C)[C@H]1CC[C@]2(O)C(=O)CO
- cell viability (DLD1 [1]): 1 ± 0.085
- cell viability (HCT116 [2]): 1.125 ± 0.0071
- cell viability (SW480 [3]): 1.07 ± 0.057
- TCF/Wnt firefly luciferase reporter signal (DLD1 [4]): 1.035 ± 0.0071
- TCF/Wnt firefly luciferase reporter signal (SW480 [5]): 0.91 ± 0.17

SMILES: CCCN(CCC)CCc1cccc2c1CC(=O)N2
- cell viability (DLD1 [1]): 1.02 ± 0.059
- cell viability (HCT116 [2]): 1.08 ± 0.014
- cell viability (SW480 [3]): 1.01 ± 0.044
- TCF/Wnt firefly luciferase reporter signal (DLD1 [4]): 1.18 ± 0.092
- TCF/Wnt firefly luciferase reporter signal (SW480 [5]): 1.07 ± 0.028

SMILES: COC1=CC(=O)C(C(=O)c2ccccc2)=CC1=O
- cell viability (DLD1 [1]): 0.965 ± 0.015
- cell viability (HCT116 [2]): 0.991 ± 0.028
- cell viability (SW480 [3]): 0.975 ± 0.028
- TCF/Wnt firefly luciferase reporter signal (DLD1 [4]): 1.03 ± 0.09
- TCF/Wnt firefly luciferase reporter signal (SW480 [5]): 1.04 ± 0.063

SMILES: COc1cnc(NS(=O)(=O)c2ccc(N)cc2)nc1
- cell viability (DLD1 [1]): 0.973 ± 0.0057
- cell viability (HCT116 [2]): 1.04 ± 0.035
- cell viability (SW480 [3]): 1.03 ± 0.035
- TCF/Wnt firefly luciferase reporter signal (DLD1 [4]): 1.04 ± 0.22
- TCF/Wnt firefly luciferase reporter signal (SW480 [5]): 0.892 ± 0.055

SMILES: C[C@@H]1CCN(C(=O)CC#N)C[C@@H]1N(C)c1ncnc2[nH]ccc12
- cell viability (DLD1 [6]; reporter: 7TFP): 1.02 and 1.09
- cell viability (DLD1 [6]; reporter: TCF4/Wnt): 1.07 and 1.1
- cell viability (HCT116 [7]): 1.21 and 1.14
- cell viability (SW480 [8]): 0.9 and 0.972
- TCF/Wnt firefly luciferase reporter signal (DLD1 [9]; reporter: 7TFP): 1.06 and 1.04
- TCF/Wnt firefly luciferase reporter signal (DLD1 [9]; reporter: TCF4/Wnt): 0.874 and 0.875
- TCF/Wnt firefly luciferase reporter signal (HCT116 [10]): 1.18 and 1.36
- TCF/Wnt firefly luciferase reporter signal (SW480 [11]): 0.736 and 0.979

SMILES: O=C(O)c1cccc(O)c1O
- cell viability (DLD1 [1]): 1.01 ± 0.047
- cell viability (HCT116 [2]): 1.14 ± 0.035
- cell viability (SW480 [3]): 1.02 ± 0.068
- TCF/Wnt firefly luciferase reporter signal (DLD1 [4]): 0.954 ± 0.034
- TCF/Wnt firefly luciferase reporter signal (SW480 [5]): 0.947 ± 0.0085

SMILES: COc1ccc(CCN(C)CCCC(C#N)(c2ccc(OC)c(OC)c2)C(C)C)cc1OC (stereo not drawn)
- cell viability (DLD1 [1]): 1.04 ± 0.12
- cell viability (HCT116 [2]): 0.971 ± 0.07
- cell viability (SW480 [3]): 1.02 ± 0.014
- TCF/Wnt firefly luciferase reporter signal (DLD1 [4]): 1.01 ± 0.12
- TCF/Wnt firefly luciferase reporter signal (SW480 [5]): 1.03 ± 0.11

SMILES: CC(C)(C)NCC(O)c1ccc(O)c(CO)c1 (stereo not drawn)
- cell viability (DLD1 [1]): 0.952 ± 0.096
- cell viability (HCT116 [2]): 1.07 ± 0.092
- cell viability (SW480 [3]): 0.922 ± 0.0057
- TCF/Wnt firefly luciferase reporter signal (DLD1 [4]): 1.06 ± 0.014
- TCF/Wnt firefly luciferase reporter signal (SW480 [5]): 0.995 ± 0.14

SMILES: Cc1cn([C@H]2C[C@H](N=[N+]=[N-])[C@@H](CO)O2)c(=O)[nH]c1=O
- cell viability (DLD1 [1]): 0.976 ± 0.012
- cell viability (HCT116 [2]): 0.958 ± 0.018
- cell viability (SW480 [3]): 1 ± 0.022
- TCF/Wnt firefly luciferase reporter signal (DLD1 [4]): 0.874 ± 0.02
- TCF/Wnt firefly luciferase reporter signal (SW480 [5]): 0.928 ± 0.011

SMILES: CN(C)CCc1c[nH]c2ccc(C[C@H]3COC(=O)N3)cc12
- cell viability (DLD1 [1]): 0.931 ± 0.059
- cell viability (HCT116 [2]): 1.08 ± 0.078
- cell viability (SW480 [3]): 1.04 ± 0.014
- TCF/Wnt firefly luciferase reporter signal (DLD1 [4]): 1.03 ± 0.021
- TCF/Wnt firefly luciferase reporter signal (SW480 [5]): 0.95 ± 0.069

SMILES: CCC(=O)OC1[C@@H]2CC3=C4CC(=O)O[C@@H](c5ccoc5)[C@]4(C)CCC3[C@@](C)(C2=O)[C@@H](CC(=O)OC)C1(C)C (stereo partly drawn)
- cell viability (DLD1 [1]): 0.932 ± 0.087
- cell viability (HCT116 [2]): 1.03 ± 0.046
- cell viability (SW480 [3]): 1 ± 0.027
- TCF/Wnt firefly luciferase reporter signal (DLD1 [4]): 0.969 ± 0.012
- TCF/Wnt firefly luciferase reporter signal (SW480 [5]): 0.979 ± 0.19

SMILES: C/C1=C2/[N-][C@H]([C@H](CC(N)=O)[C@@]2(C)CCC(=O)NC[C@@H](C)OP(=O)([O-])O[C@H]2[C@@H](O)[C@@H](n3cnc4cc(C)c(C)cc43)O[C@@H]2CO)[C@]2(C)N=C(/C(C)=C3N=C(/C=C4N=C1[C@@H](CCC(N)=O)C\4(C)C)[C@@H](CCC(N)=O)[C@]\3(C)CC(N)=O)[C@@H](CCC(N)=O)[C@]2(C)CC(N)=O.[CH2-][C@H]1O[C@H](n2cnc3c(N)ncnc32)[C@@H](O)[C@H]1O.[Co+3]
- cell viability (DLD1 [1]): 0.933 ± 0.021
- cell viability (HCT116 [2]): 0.964 ± 0.18
- cell viability (SW480 [3]): 0.998 ± 0.045
- TCF/Wnt firefly luciferase reporter signal (DLD1 [4]): 0.968 ± 0.13
- TCF/Wnt firefly luciferase reporter signal (SW480 [5]): 0.971 ± 0.2

SMILES: O=C(/C=C/c1ccccc1)c1ccc(O)cc1O
- cell viability (DLD1 [1]): 1 ± 0.025
- cell viability (HCT116 [2]): 0.984 ± 0.0071
- cell viability (SW480 [3]): 0.99 ± 0.028
- TCF/Wnt firefly luciferase reporter signal (DLD1 [4]): 1.12 ± 0.071
- TCF/Wnt firefly luciferase reporter signal (SW480 [5]): 1.07 ± 0.014

Reference: the supplement of paper PMC6522484
